Screens as filed in PubChem BioAssay.
VP16 counter: VP16 counterscreen qHTS for inhibitors of ROR gamma transcriptional activity; Drosophila S2 Gal4-VP16 UAS-luciferase, luminescence, 20 h; Potency, µM (series often up to 53.6 µM), actives largely listed as inhibitors; actives 3.5% (n = 310,000);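 note: Gal4-VP16 expression switched on by copper sulfate through the metallothionein promoter; nearly all actives have a fitted effect of over 50% in size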
TSHR antagonist: Antagonists of the Thyroid Stimulating Hormone Receptor: HTS campaign; TSHR-expressing cells, TSH-stimulated cAMP HTRF, 2 h; stronger effect = lower value; activity change, negative = inhibition, % at 11.5 µM; actives 0.2% (n = 330,000); AID 504810, 2011;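 active = activity change below a set negative limit, meaning inhibition stronger than a set level, cut at about -70% in these data; inconclusive = activity change between two set negative limits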
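Inhibition of cAMP made by TSHR-expressing cells under TSH stimulation (4nM final, EC80; 2 h, 37 deg C) is quantified with a one-step lysis HTRF kit, anti-cAMP cryptate versus cAMP-d2.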
ELG1 DNA repair: qHTS screen for small molecules that inhibit ELG1-dependent DNA repair in human embryonic kidney (HEK293T) cells expressing luciferase-tagged ELG1. HEK293T ELG1-luciferase reporter, luminescence, 16 h; DNA damage induced by 5-fluorouridine. AID 504467, 2011. actives 2.3% (n = 330,000). Potency, µM (top dose mostly 46.1 µM), most hits filed as inhibitors; note: nearly all actives have a fitted effect of over 55% in size
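5-Fluorouridine DNA damage + compound/DMSO, 2,000 cells/well, 16 h, 37 °C/5% CO2. ONE-Glo, 30 min RT, luminescence. Readout = decrease in reporter signal.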
RORg inh: qHTS for inhibitors of ROR gamma transcriptional activity. Drosophila S2 Gal4-RORgamma UAS-luciferase reporter, 20 h. AID 2551, 2010. actives 5.4% (n = 310,000). Nuclear receptor ROR-gamma (Mus musculus), P51450. Potency, µM (titrated, usually from 53.6 µM), actives largely listed as inhibitors; note: nearly all actives have a fitted effect of over 60% in size
Target sequence (P51450 whole entry, looked up, the tested form may be a part): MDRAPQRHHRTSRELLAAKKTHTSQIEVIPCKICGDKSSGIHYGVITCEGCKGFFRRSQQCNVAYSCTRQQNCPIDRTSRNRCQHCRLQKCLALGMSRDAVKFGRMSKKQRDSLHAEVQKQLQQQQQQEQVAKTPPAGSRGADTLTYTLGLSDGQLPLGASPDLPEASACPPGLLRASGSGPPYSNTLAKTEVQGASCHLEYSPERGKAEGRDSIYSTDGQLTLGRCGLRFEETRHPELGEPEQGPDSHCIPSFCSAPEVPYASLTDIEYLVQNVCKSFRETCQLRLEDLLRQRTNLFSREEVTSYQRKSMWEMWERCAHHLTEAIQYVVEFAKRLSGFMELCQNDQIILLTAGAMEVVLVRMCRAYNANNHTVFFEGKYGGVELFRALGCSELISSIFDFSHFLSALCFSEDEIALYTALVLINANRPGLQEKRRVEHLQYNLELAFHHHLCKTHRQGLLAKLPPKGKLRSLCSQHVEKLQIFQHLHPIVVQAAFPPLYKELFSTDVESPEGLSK
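ROR gamma transcriptional activity was tracked as Gal4-UAS luciferase output in stably transfected Drosophila Schneider cells, with compound added 1 hr before 700 uM copper sulfate induction and a 20 hr ambient-temperature incubation.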
Coupling enz: qHTS Assay for Inhibitors of Fructose-1,6-bisphosphate Aldolase from Giardia Lamblia: Coupling assay counterscreen; activity change, negative = inhibition, % at 58.2 µM, hits read low; actives 0.67% (n = 290,000); AID 2472, 2010; coupling enzyme system counterscreen, AmpLite Red fluorescence; in the data active = activity change below about -30%
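Activity here indicates interference with the coupling reaction, not aldolase inhibition. Compounds at 57.5 uM final met coupling enzymes for 10 min at RT; substrate and AmpLite Red detection followed, with a 525/598 nm fluorescence read after 20 min.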
Each line names hits and unclear results; the compound was inactive in the other large screens. The list is not random: actives were taken first. Their share in the collection is about 8%. Unless noted, calls come from the whole dose curve; as a rule, active = well fitted curve in the direction sought with a large enough effect; inconclusive = small, poorly fitted or top-dose-only effect, or another doubt; inactive = no such curve, though single readings can be large; an effect the other way counts as inactive or inconclusive.

O=C(c1cccc(F)c1)N1CCC2(CC1)CCN(c1ccncc1)CC2	none (no result: TSHR antagonist, ELG1 DNA repair)
COCC1CCN(C(=O)C2CCC(=O)N(Cc3cccc(F)c3)C2)CC1 (stereo not drawn)	none
Cc1nn(C)cc1/C=N/NC(=S)Nc1ccccc1	VP16 counter 2.24µM, ELG1 DNA repair inconclusive, RORg inh 0.891µM
COc1ccc(/C=N\NC(=O)c2ccccc2)cc1COc1ccc(F)cc1	VP16 counter 11µM, ELG1 DNA repair inconclusive, RORg inh 18µM
Fc1ccc(CCNC(=S)Nc2ccc(F)c(Cl)c2)cc1	VP16 counter inconclusive, ELG1 DNA repair inconclusive, RORg inh 7.08µM
COc1cccc(CNc2cnc3ccccc3c2)c1O	VP16 counter 10µM, ELG1 DNA repair inconclusive, RORg inh inconclusive
COc1ccc(NC(=O)CN(c2ccccc2F)S(=O)(=O)c2ccc(C)cc2)c(OC)c1	ELG1 DNA repair inconclusive
CSC(SC)=C(C#N)C(=O)c1ccccc1	VP16 counter 11.2µM
S=c1[nH]nc(-c2ccc(Cl)cc2)n1CCCN1CCOCC1	RORg inh 10µM
Oc1csc(Cc2nc(-c3ccc4ccccc4c3)cs2)n1	ELG1 DNA repair inconclusive, RORg inh 11.2µM
Cc1nc2ccc(S(=O)(=O)N3CCCCC3)cc2s1	none
Cc1ccccc1NC(=S)N1CCCN(Cc2ccc(F)cc2)C1	none
COc1ccccc1/C=C\C=N\NC(=O)c1ccco1	VP16 counter inconclusive, ELG1 DNA repair inconclusive, RORg inh inconclusive
O=C(N(c1ccccc1)c1ccccc1)N(c1ccccc1)c1ccccc1	ELG1 DNA repair inconclusive
Cc1ccc(NC(=O)CN2C(=O)CC(C)S(=O)(=O)c3ccccc32)cc1 (stereo not drawn)	none
CC(C)COCC(O)CCC(=O)NNC(=S)Nc1ccccc1 (stereo not drawn)	VP16 counter 1µM
Cc1ccc2sc(NNC(=O)C3=COCCO3)nc2c1C	VP16 counter inconclusive, RORg inh 5.6µM
C/C(=N\NC(=O)c1sccc1C)c1cccnc1	ELG1 DNA repair inconclusive
CCC1=C(OC(=O)N(CC)CC)N2C(=O)OC(=NCC3CC3)[C@]2(C)[C@H]2C1=CC[C@H]1C(=O)N(c3ccccc3)C(=O)[C@H]12	none (no result: TSHR antagonist, ELG1 DNA repair)
CCOC(=O)C1CCN(C(=O)CCc2c(C)nc3cc(-c4ccccc4)nn3c2C)CC1	none
C#CCN(CC=C)C(=O)c1ccc(OC2CCN(S(=O)(=O)N(C)C)CC2)cc1	ELG1 DNA repair 20.6µM
CC(=C/c1ccccc1)/C=N/NC(=O)c1nnn(-c2nonc2N)c1CN1CCC(C)CC1	ELG1 DNA repair inconclusive, RORg inh inconclusive
Nc1nc(-c2ccc(Cl)c(Cl)c2)c(-c2ccncc2)s1	RORg inh inconclusive (no result: TSHR antagonist, ELG1 DNA repair)
CN1CCN(C2=C(NS(=O)(=O)c3ccccc3)C(=O)c3ccccc3C2=O)CC1	VP16 counter 13µM, RORg inh 11µM, Coupling enz -46
Oc1ccc(/C=N/n2c(C3CCCCC3)n[nH]c2=S)c(O)c1	none
COc1cc2c(cc1NC(=O)COC(=O)c1ccc(C(C)(C)C)cc1)oc1ccccc12	ELG1 DNA repair inconclusive
COc1ccc2c(c1)CC/C(=C\C=C\c1ccccc1OC)C2=O	VP16 counter inconclusive, ELG1 DNA repair inconclusive, RORg inh inconclusive, Coupling enz -40
CCCCN(C(=O)COC(=O)c1ccc(C=O)cc1)c1c(N)n(CCC)c(=O)[nH]c1=O	none (no result: VP16 counter, RORg inh, Coupling enz)
Cc1ccc(S(=O)(=O)Cc2ccc(C(=O)N3CCN(Cc4ccccc4)CC3)o2)cc1	ELG1 DNA repair 18.4µM
Cc1cccc(Cl)c1OCCN1CCCC1	Coupling enz -30.3
O=c1c2cc(Cl)ccc2nc(-c2ccccc2)n1O	RORg inh 6.31µM
Cc1cccc(-c2cc3c(nn2)-c2ccccc2C3=O)c1	VP16 counter inconclusive, ELG1 DNA repair inconclusive
N#Cc1c(-c2ccccc2)nc(-c2ccccc2)nc1N1CCOCC1	ELG1 DNA repair 14.6µM
Cc1nnc(NC(=O)c2ccc(N3CCCC3=O)cc2)s1	ELG1 DNA repair inconclusive (no result: VP16 counter, RORg inh, Coupling enz)
O=C(c1cnccn1)N1CCC[C@@]2(CCN(c3ccncc3)C2)C1	none (no result: TSHR antagonist, ELG1 DNA repair)
Cc1ccccc1-c1ccc2ncnc(N3CCOCC3)c2c1	RORg inh inconclusive (no result: TSHR antagonist, ELG1 DNA repair)
Cc1cc(NCCCn2ccnc2)n2ncc(-c3ccccc3)c2n1	VP16 counter 7.94µM, ELG1 DNA repair inconclusive, RORg inh 4.47µM
COc1cc2c(cc1OC)CN(C(=S)Nc1ccccc1)CC2	RORg inh 11µM
S=c1nc(NCc2ccc3c(c2)OCO3)c2ccccc2[nH]1	VP16 counter inconclusive, RORg inh 13µM
O=c1cc(CO)oc(C(Nc2ccccn2)c2ccccc2Cl)c1O (stereo not drawn)	none
Nc1nc(SCc2ccc(Cl)cc2)ns1	VP16 counter 7.1µM, ELG1 DNA repair inconclusive
Cc1nn(C)c(NC(=O)c2ccccc2Cl)c1Br	none
CCCc1c(C(=O)N2CCN(c3ccccc3OC)CC2)cnn1-c1ccccc1	ELG1 DNA repair 16µM
O=C(CCn1c(=S)oc2ccccc21)NC1CCCCCCC1	none
C=C1SC(Nc2c(C)cc(C)cc2C)=NC12CCCCC2	VP16 counter 0.63µM, ELG1 DNA repair 23µM, RORg inh inconclusive
COc1c(/C=N/NC(N)=S)c(C)nn1-c1ccccc1	VP16 counter inconclusive, RORg inh 7.08µM
CNC(=S)N/N=C/c1ccc(-c2ccc(C(=O)O)cc2)o1	ELG1 DNA repair inconclusive, RORg inh 4µM
Cc1ccc(N(C(=O)CNC(=O)c2ccco2)C(C(=O)NC2CCCCC2)c2cccnc2)cc1 (stereo not drawn)	none
Cc1cccc(Nc2nc(N)nc(CCl)n2)c1	VP16 counter 10µM, ELG1 DNA repair inconclusive, RORg inh inconclusive
COc1cc(NC(=S)NC(=O)c2c(OC)cccc2OC)ccc1NC(=O)c1cccs1	ELG1 DNA repair inconclusive, RORg inh inconclusive
CCOC(=O)C1CCN(C(=S)Nc2ccc(Cl)cc2C)CC1	VP16 counter inconclusive, RORg inh 14µM
CC(C)(C)c1ccc(C(=O)N2CCC(NC(=O)c3ccccc3)CC2)cc1	none
Oc1ccccc1-n1nc2ccc3nonc3c2n1	none
Cc1ccccc1OCCCCCn1ccnc1	RORg inh 11.2µM
